In PubChem BioAssay (NCATS):
Records with an inconclusive call do not appear. The source made the active and inactive calls. Calls follow the shape of the dose curve; as a rule, active = well fitted cell-killing curve with a large enough effect; inconclusive = small, poorly fitted or top-dose-only effect, or effect the other way; inactive = no such curve, though single readings can be large or run the other way.

Experiment: Cell Viability - LYMP2-005 (AID 967)
Conditions: LYMP2-005 lymphoblastoid cell viability; series mostly up to 92.2 µM; activity change, negative = viability loss: at the top concentration
Description: NIH Chemical Genomics Center [NCGC]
NIH Molecular Libraries Screening Centers Network [MLSCN]
National Institutes of Environmental Health Sciences [NIEHS]
National Toxicology Program [NTP]
We have developed a 1536-well cell-based assay for quantitative high throughput screening (qHTS) against a number of cell lines to determine in vitro cytotoxicity of small molecules. This particular assay uses a human lymphoblastoid cell line (LYMP2-005) purchased from Coriell Institute for Medical Research.
NCGC Assay Protocol Summary:
The CellTiter-Glo luminescent cell viability assay (Promega) is a homogeneous method to measure the number of viable cells in culture. The end point readout of this assay is based on quantitation of intracellular ATP, an indicator of metabolic activity, using the luciferase reaction. Luciferase catalyzes the oxidation of beetle Luciferin to oxyluciferin and light in the presence of ATP. The luminescent signal is proportional to amount of ATP present.
Using the CellTiter-Glo luminescent cell viability assay, the amount of cellular ATP was measured in the lymphoblastoid cell line with complete culture medium following compound treatment for 24 hours. The assay was performed in opaque white Kalypsys 1536-well plates. In the screen, tetraoctylammonium bromide was used as positive control. Library compounds were measured for their ability to cause acute toxicity in the cell line, as reflected by a decrease in intracellular ATP levels, in a concentration-dependent manner. […] AC50 values were determined from concentration-response data modeled with the standard Hill equation.
qHTS protocol for CellTiter Glo lymphoblastoid cellular assay
[Step] [Parameter] [Value] [Description]
1. Reagent; 5 uL; 2500 lymphoblastoid cells/well
2. Time; 5 hr; 37 C incubation
4. Controls; 23 nL; Tetraoctylammonium bromide 6.4pM to 92 uM
5. Time; 24 hr; 37 C incubation
6. Reagent; 5 uL; CellTiter Glo reagent
7. Time; 30 min; Room Temperature
8. Detection; Luminescence; Viewlux plate reader
Keywords: cell viability, cytotoxicity, lymphoblastoid cell line, luminescence, NTPHTS, NTPHTS_NCGC, NIEHS, DSSTox, MLSMR, MLSCN, NIH Roadmap, qHTS, NCGC
In the case of `Cc1cc(C)cc(O)c1`, the “activity change, negative = viability loss” value is reported as 3.15% (inactive). For `Cc1ccccc1C(=O)O`, the “activity change, negative = viability loss” value was -2.36% (inactive). In the case of `CC(=O)OC(C)=O`, the “activity change, negative = viability loss” value is reported as -40.7% (inactive). In the case of `c1ccc2[nH]cnc2c1`, the “activity change, negative = viability loss” value is reported as 3.22% (inactive). In the case of `Nc1cccc(N)c1`, the “activity change, negative = viability loss” value is reported as 7.01% (inactive). For `Cc1ccc(C)c(N)c1`, the “activity change, negative = viability loss” value was 12% (inactive). In the case of `CC(=O)c1nccs1`, the “activity change, negative = viability loss” value is reported as 15.9% (inactive). For `NC=O`, the “activity change, negative = viability loss” value was 12.9% (inactive). In the case of `CCCCC(CC)CO` (stereo not given), the “activity change, negative = viability loss” value is reported as 7.78% (inactive). For `Nc1cc(Cl)c([N+](=O)[O-])cc1O`, the “activity change, negative = viability loss” value was 2.72% (inactive). For `NC(=O)c1cccc([N+](=O)[O-])c1`, the “activity change, negative = viability loss” value was -0.376% (inactive). In the case of `CC(C)c1ccccc1`, the “activity change, negative = viability loss” value is reported as 0.317% (inactive). In the case of `CC(C)=CCC/C(C)=C/C=O`, the “activity change, negative = viability loss” value is reported as 0.813% (inactive). For `Clc1cc(Cl)cc(Cl)c1`, the “activity change, negative = viability loss” value was 9.63% (inactive). With `O=C(O[C@@H](C(=O)O)[C@@H](OC(=O)c1ccccc1)C(=O)O)c1ccccc1` the “activity change, negative = viability loss” value was -5.25% (inactive). With `NS(=O)(=O)O` the “activity change, negative = viability loss” value was 14.5% (inactive). In the case of `O=[N+]([O-])c1c(Cl)cc(Cl)cc1Cl`, the “activity change, negative = viability loss” value is reported as 2.87% (inactive). With `N#CCc1ccccc1[N+](=O)[O-]` the “activity change, negative = viability loss” value was -8.68% (inactive). For `C(=C/c1ccccc1)/c1ccccc1`, the “activity change, negative = viability loss” value was -30.8% (inactive). In the case of `CCN(CC)c1cccc(O)c1`, the “activity change, negative = viability loss” value is reported as 2.06% (inactive). In the case of `ClC/C=C/CCl`, the “activity change, negative = viability loss” value is reported as 11.2% (inactive). In the case of `Cc1cc(C(=O)O)ccc1[N+](=O)[O-]`, the “activity change, negative = viability loss” value is reported as 15.6% (inactive). For `O=Cc1ccccc1Cl`, the “activity change, negative = viability loss” value was -1.5% (inactive). With `CNC(=O)N(c1ccccc1)c1ccccc1` the “activity change, negative = viability loss” value was -15.3% (inactive). With `CCCOCC(C)OCC(C)O` (stereo not given) the “activity change, negative = viability loss” value was 3.67% (inactive). For `CC(=O)OC(C)C`, the “activity change, negative = viability loss” value was 7.27% (inactive). For `O=c1[nH][nH]c(=O)c2cc([N+](=O)[O-])ccc12`, the “activity change, negative = viability loss” value was 6.42% (inactive). For `C=C(C)C(=O)OCC(C)O` (stereo not given), the “activity change, negative = viability loss” value was 3.83% (inactive). In the case of `C/C=C(/C)C#N`, the “activity change, negative = viability loss” value is reported as -12.6% (inactive). With `O=C(O)/C=C/C(=O)O` the “activity change, negative = viability loss” value was 10.5% (inactive). For `CNC(=O)c1ccccc1`, the “activity change, negative = viability loss” value was 9.35% (inactive). For `CCCCC(CC)CNCC(CC)CCCC` (stereo not given), the “activity change, negative = viability loss” value was 18.2% (inactive). For `O=C(O)c1cccc([N+](=O)[O-])c1`, the “activity change, negative = viability loss” value was 13.2% (inactive). In the case of `CC(=O)C1(C)CC2=C(CCCC2(C)C)CC1C` (stereo not given), the “activity change, negative = viability loss” value is reported as 12.9% (inactive). For `Cc1ccc(C)o1`, the “activity change, negative = viability loss” value was 4.24% (inactive). In the case of `C=C(C)OC(C)=O`, the “activity change, negative = viability loss” value is reported as 8.01% (inactive). For `CCCCCCCCC/C=C/CC1CC(=O)OC1=O` (stereo not given), the “activity change, negative = viability loss” value was 10.7% (inactive). In the case of `C/C=C1\CC2C=CC1C2` (stereo not given), the “activity change, negative = viability loss” value is reported as 1.87% (inactive). In the case of `COc1cccc2sc(N)nc12`, the “activity change, negative = viability loss” value is reported as 9.85% (inactive). For `CC(=O)Nc1ccc(N)cc1`, the “activity change, negative = viability loss” value was -5.2% (inactive).
